# Laboratory results published in article PMC7862700, “An all-to-all approach to the identification of sequence-specific readers for epigenetic DNA modifications on cytosine”.
# Legend:
# Experiment in all cases: DAPPL (digital affinity profiling via proximity ligation, sequencing); 10 mM Tris-HCl pH 7.5, 50 mM NaCl, 1 mM DTT, 4% glycerol, room temperature, 30 min; GST-TFs on glutathione beads, 16-mer random dsDNA library, 0.1% formaldehyde crosslink after washing; high values mean tight binding
# FLI1 = target: T1, FLI1 (Homo sapiens, UniProt Q01543 1-452); settings: protein: recombinant; tags: N-terminal GST; dsDNA, one strand shown
# T1 sequence: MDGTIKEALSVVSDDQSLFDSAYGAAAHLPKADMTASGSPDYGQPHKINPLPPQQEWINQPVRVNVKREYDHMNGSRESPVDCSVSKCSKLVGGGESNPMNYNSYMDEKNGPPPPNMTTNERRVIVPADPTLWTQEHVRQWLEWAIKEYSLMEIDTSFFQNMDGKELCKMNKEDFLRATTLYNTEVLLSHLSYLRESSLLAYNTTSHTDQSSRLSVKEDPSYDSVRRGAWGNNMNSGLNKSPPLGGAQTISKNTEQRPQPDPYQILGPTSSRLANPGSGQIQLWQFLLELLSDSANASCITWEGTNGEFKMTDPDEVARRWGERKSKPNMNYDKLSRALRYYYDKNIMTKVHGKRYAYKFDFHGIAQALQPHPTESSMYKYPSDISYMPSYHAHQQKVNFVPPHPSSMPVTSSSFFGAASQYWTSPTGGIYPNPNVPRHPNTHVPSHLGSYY
# How it was run: (§1)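 Yeast served to express human transcription factors as GST fusions, which were then captured on glutathione beads and labelled with DNA barcodes. Pooled with a tag-only sample, they were incubated with 200 nmole of a 16-mer random double-stranded DNA library for 30 min at room temperature in Tris/NaCl/DTT/glycerol buffer, washed, crosslinked with 0.1% formaldehyde, ligated by proximity, amplified by PCR and sequenced. Dividing each hexamer's read frequency for a factor by its frequency for the tag-only sample gives the binding signal.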
# ELK1 = target: T2, ELK1 (Homo sapiens, UniProt P19419 1-428); settings: protein: recombinant; tags: N-terminal GST; dsDNA, one strand shown
# T2 sequence: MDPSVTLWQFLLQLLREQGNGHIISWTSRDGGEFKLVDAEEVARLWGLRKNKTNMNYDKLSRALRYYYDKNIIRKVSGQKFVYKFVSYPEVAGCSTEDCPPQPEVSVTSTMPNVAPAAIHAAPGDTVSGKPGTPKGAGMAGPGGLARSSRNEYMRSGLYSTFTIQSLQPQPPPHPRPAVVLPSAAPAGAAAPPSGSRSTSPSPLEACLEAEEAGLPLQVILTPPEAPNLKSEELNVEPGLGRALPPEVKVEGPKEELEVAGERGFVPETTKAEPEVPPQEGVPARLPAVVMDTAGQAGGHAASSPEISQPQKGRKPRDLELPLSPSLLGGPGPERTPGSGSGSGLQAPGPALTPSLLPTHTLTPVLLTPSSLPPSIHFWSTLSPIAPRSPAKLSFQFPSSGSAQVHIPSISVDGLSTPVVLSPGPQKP
# How it was run: as §1
# GABPA = target: T3, GABPA (Homo sapiens, UniProt Q06546 1-454); settings: protein: recombinant; tags: N-terminal GST; dsDNA, one strand shown
# T3 sequence: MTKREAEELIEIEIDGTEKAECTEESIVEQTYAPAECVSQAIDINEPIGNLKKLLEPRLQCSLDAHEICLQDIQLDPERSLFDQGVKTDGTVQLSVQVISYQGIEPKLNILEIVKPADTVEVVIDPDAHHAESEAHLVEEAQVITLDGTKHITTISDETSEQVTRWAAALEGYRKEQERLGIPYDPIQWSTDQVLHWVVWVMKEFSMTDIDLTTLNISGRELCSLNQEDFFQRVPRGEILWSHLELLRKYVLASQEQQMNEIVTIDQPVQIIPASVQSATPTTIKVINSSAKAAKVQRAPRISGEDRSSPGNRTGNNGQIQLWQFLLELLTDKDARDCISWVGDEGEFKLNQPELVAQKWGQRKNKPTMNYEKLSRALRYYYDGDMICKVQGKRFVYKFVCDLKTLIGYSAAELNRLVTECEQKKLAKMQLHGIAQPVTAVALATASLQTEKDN
# How it was run: as §1
# ERG = target: T4, ERG (Homo sapiens, UniProt P11308 1-479); settings: protein: recombinant; tags: N-terminal GST; dsDNA, one strand shown
# T4 sequence: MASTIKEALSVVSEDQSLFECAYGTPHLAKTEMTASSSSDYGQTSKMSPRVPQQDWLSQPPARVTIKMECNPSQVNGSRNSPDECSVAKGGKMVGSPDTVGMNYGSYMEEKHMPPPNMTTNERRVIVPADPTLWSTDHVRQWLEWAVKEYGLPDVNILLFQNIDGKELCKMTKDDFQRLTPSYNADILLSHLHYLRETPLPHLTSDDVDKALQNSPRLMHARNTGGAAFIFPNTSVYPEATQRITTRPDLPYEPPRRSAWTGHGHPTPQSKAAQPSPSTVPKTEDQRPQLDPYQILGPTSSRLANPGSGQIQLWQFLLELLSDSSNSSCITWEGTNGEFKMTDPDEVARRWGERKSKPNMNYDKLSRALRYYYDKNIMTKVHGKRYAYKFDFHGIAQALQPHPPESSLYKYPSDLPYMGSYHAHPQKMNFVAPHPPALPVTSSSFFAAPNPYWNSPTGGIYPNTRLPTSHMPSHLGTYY
# How it was run: as §1
# ELF1 = ELF1 (Homo sapiens, UniProt P32519 1-619); settings: protein: recombinant; tags: N-terminal GST; dsDNA, one strand shown
# Chain of ELF1 (P32519 whole entry): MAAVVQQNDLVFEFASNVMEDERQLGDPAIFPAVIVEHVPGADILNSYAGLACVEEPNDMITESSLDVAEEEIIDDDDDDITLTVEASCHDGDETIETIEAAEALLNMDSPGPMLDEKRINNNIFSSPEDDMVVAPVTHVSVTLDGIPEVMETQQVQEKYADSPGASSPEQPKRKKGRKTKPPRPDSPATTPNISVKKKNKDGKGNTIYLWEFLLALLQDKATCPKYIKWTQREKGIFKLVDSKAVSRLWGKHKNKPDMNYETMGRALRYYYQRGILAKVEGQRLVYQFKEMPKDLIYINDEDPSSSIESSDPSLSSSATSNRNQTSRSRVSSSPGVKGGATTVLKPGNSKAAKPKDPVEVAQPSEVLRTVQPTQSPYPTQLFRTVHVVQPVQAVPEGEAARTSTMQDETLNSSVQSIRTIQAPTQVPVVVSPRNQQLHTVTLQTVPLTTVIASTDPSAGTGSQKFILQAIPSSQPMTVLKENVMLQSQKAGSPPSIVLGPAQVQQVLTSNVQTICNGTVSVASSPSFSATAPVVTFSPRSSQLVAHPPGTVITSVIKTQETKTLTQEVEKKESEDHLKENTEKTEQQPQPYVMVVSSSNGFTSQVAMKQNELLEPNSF
# How it was run: as §1
# EHF = target: T5, EHF (Homo sapiens, UniProt Q9NZC4 1-300); settings: protein: recombinant; tags: N-terminal GST; dsDNA, one strand shown
# T5 sequence: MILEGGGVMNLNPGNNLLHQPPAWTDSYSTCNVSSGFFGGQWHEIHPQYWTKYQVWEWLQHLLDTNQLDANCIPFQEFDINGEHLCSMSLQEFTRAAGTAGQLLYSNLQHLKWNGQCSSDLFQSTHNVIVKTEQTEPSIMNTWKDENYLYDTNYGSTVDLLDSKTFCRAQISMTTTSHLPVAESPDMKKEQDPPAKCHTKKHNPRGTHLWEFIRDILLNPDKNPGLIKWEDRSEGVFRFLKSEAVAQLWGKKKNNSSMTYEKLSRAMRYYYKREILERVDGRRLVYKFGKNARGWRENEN
# How it was run: as §1
# SPI1 = SPI1 (Homo sapiens, UniProt P17947 1-270); settings: protein: recombinant; tags: N-terminal GST; dsDNA, one strand shown
# How it was run: as §1
# SPIB = SPIB (Homo sapiens, UniProt Q01892 1-262); settings: protein: recombinant; tags: N-terminal GST; dsDNA, one strand shown
# Chain of SPIB (Q01892 whole entry): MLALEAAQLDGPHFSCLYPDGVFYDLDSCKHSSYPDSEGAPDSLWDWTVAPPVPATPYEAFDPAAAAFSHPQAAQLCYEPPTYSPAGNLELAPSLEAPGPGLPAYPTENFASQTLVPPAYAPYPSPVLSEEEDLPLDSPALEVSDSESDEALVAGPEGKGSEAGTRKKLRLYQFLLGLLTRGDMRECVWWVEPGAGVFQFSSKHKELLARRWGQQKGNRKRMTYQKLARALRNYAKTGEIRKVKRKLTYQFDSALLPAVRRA
# How it was run: as §1
# ELK3 = target: T6, ELK3 (Homo sapiens, UniProt P41970 1-407); settings: protein: recombinant; tags: N-terminal GST; dsDNA, one strand shown
# T6 sequence: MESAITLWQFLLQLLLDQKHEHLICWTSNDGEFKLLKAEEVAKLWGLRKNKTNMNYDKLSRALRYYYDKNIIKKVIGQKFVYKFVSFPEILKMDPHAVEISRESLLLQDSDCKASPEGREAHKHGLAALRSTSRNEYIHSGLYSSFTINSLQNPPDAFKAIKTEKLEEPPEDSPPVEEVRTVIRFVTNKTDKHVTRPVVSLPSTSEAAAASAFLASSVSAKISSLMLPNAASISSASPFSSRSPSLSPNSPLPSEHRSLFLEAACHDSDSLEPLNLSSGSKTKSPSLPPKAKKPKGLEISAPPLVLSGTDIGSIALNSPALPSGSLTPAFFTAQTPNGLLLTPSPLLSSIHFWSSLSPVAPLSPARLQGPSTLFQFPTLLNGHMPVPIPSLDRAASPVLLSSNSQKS
# How it was run: as §1
# FEV = target: T7, FEV (Homo sapiens, UniProt Q99581 1-238); settings: protein: recombinant; tags: N-terminal GST; dsDNA, one strand shown
# T7 sequence: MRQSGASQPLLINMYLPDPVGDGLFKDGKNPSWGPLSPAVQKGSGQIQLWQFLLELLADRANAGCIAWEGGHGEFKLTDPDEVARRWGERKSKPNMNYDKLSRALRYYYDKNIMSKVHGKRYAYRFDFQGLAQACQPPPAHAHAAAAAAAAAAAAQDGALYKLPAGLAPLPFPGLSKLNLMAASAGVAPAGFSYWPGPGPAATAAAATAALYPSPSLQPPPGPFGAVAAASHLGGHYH
# How it was run: as §1
# ETV5 = ETV5 (Homo sapiens, UniProt P41161 1-510); settings: protein: recombinant; tags: N-terminal GST; dsDNA, one strand shown
# Chain of ETV5 (P41161 whole entry): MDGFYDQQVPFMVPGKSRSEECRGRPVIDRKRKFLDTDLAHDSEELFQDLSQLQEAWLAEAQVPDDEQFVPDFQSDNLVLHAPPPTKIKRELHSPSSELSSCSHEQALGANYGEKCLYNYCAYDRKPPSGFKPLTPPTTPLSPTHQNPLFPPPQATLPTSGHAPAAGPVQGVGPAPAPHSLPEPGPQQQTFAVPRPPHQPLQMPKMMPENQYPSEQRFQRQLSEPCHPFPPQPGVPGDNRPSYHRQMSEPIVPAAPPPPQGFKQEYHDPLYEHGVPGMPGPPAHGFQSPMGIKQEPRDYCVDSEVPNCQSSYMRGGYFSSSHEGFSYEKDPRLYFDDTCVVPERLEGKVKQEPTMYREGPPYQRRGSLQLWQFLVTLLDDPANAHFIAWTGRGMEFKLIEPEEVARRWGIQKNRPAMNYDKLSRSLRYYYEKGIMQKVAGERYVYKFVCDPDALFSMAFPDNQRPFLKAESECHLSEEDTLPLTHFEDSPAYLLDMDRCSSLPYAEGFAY
# How it was run: as §1
# HSF1 = HSF1 (Homo sapiens, UniProt Q00613 1-529); settings: protein: recombinant; tags: N-terminal GST; chain copies: 3; dsDNA, one strand shown
# Chain of HSF1 (Q00613 whole entry): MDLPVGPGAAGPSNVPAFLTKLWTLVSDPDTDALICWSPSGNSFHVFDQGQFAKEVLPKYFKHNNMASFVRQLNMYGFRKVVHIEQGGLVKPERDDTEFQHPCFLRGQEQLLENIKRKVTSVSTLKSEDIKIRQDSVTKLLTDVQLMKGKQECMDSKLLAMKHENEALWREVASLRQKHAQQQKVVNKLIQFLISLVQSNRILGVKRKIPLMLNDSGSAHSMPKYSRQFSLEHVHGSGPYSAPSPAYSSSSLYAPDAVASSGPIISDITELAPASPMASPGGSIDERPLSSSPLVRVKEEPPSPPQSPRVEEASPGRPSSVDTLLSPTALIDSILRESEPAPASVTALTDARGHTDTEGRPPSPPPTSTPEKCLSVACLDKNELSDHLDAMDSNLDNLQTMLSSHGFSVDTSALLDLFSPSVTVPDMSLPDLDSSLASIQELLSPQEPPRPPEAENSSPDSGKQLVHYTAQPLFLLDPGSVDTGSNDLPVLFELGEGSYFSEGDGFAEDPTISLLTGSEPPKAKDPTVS
# How it was run: as §1
# SPIC = target: T8, SPIC (Homo sapiens, UniProt Q8N5J4 1-248); settings: protein: recombinant; tags: N-terminal GST; dsDNA, one strand shown
# T8 sequence: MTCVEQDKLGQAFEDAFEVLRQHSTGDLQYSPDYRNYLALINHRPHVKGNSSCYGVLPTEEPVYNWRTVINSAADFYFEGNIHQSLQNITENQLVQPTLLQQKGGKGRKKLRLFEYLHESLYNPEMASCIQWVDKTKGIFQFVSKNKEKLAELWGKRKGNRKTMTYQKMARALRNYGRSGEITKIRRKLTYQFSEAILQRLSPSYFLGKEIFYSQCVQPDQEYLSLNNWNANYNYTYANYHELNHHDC
# How it was run: as §1
# ELF4 = ELF4 (Homo sapiens, UniProt Q99607 1-663); settings: protein: recombinant; tags: N-terminal GST; dsDNA, one strand shown
# Chain of ELF4 (Q99607 whole entry): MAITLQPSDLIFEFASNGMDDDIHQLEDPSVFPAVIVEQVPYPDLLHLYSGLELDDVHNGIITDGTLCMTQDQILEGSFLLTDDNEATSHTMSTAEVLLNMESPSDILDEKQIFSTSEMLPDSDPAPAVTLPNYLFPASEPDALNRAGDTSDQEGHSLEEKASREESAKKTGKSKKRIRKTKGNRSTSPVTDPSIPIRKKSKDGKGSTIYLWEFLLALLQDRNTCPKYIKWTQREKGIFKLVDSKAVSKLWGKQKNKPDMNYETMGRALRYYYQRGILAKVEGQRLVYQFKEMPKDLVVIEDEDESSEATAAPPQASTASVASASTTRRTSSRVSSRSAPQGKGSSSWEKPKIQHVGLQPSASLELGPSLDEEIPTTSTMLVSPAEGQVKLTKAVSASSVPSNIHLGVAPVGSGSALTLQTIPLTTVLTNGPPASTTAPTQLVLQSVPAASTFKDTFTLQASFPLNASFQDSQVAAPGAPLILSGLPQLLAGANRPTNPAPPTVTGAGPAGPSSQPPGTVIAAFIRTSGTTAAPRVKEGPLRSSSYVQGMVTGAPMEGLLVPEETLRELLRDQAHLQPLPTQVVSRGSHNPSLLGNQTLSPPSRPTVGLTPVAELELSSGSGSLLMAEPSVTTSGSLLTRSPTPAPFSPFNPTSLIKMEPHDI
# How it was run: as §1
# ELK4 = target: T9, ELK4 (Homo sapiens, UniProt P28324-2 1-405); settings: protein: recombinant; tags: N-terminal GST; dsDNA, one strand shown
# T9 sequence: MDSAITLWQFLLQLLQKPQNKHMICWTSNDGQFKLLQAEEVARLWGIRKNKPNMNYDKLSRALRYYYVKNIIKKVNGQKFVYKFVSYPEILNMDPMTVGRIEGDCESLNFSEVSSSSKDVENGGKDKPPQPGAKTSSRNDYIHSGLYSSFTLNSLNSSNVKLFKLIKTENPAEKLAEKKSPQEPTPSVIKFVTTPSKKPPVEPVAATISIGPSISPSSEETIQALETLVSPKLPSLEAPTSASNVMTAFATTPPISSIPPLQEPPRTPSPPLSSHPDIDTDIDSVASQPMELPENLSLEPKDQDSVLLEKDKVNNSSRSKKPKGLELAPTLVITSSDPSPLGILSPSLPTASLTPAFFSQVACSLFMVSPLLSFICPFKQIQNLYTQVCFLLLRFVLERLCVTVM
# How it was run: as §1
# ETV2 = target: T10, ETV2 (Homo sapiens, UniProt O00321 1-342); settings: protein: recombinant; tags: N-terminal GST; dsDNA, one strand shown
# T10 sequence: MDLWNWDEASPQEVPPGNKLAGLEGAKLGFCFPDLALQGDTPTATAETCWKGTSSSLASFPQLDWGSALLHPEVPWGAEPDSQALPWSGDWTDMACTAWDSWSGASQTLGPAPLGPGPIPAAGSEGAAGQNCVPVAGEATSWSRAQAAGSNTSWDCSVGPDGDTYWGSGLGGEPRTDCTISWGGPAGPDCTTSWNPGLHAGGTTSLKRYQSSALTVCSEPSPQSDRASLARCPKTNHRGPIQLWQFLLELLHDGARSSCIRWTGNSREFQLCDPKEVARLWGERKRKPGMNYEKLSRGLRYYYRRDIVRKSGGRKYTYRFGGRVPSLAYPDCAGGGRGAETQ
# How it was run: as §1
# ELF3 = target: T11, ELF3 (Homo sapiens, UniProt P78545 1-371); settings: protein: recombinant; tags: N-terminal GST; dsDNA, one strand shown
# T11 sequence: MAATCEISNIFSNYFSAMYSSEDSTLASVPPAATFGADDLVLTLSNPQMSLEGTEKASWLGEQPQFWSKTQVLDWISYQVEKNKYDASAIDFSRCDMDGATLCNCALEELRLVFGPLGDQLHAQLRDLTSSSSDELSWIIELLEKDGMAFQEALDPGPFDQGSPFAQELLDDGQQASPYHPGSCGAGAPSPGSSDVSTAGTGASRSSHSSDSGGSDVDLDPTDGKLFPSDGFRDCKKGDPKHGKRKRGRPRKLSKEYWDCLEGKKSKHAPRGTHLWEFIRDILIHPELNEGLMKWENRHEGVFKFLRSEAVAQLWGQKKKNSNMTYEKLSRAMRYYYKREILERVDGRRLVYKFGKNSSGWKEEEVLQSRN
# How it was run: as §1
# CRX = CRX (Homo sapiens, UniProt O43186 1-299); settings: protein: recombinant; tags: N-terminal GST; dsDNA, one strand shown
# Chain of CRX (O43186 whole entry): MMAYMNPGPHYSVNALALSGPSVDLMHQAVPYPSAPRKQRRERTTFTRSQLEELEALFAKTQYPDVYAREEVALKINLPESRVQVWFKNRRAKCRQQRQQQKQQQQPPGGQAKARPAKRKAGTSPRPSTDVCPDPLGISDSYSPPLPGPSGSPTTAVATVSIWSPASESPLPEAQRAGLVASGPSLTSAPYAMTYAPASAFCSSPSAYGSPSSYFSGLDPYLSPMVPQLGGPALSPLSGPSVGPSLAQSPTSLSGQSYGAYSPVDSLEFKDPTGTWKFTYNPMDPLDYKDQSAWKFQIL
# How it was run: as §1
# ETV1 = ETV1 (Homo sapiens, UniProt P50549 1-477); settings: protein: recombinant; tags: N-terminal GST; dsDNA, one strand shown
# Chain of ETV1 (P50549 whole entry): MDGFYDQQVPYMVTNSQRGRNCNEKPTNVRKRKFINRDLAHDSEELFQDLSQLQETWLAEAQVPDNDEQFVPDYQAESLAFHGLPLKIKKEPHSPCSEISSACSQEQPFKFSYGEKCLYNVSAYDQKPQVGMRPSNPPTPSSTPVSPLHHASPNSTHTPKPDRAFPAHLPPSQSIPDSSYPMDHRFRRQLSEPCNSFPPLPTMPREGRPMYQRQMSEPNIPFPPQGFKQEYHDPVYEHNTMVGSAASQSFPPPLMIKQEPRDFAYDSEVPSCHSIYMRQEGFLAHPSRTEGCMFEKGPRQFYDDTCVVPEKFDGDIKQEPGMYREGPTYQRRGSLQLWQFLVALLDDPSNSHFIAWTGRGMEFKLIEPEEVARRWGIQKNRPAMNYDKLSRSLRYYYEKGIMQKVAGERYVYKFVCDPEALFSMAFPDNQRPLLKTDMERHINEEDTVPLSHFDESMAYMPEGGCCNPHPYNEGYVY
# How it was run: as §1
sequence,measurement,setting,value
ACGGAT,binding signal,FLI1,"1.27 fold enrichment (6-mer frequency, TF over GST control)"
same,binding signal,ELK1,"1.21 fold enrichment (6-mer frequency, TF over GST control)"
same,binding signal,GABPA,"1.21 fold enrichment (6-mer frequency, TF over GST control)"
same,binding signal,ERG,"1.37 fold enrichment (6-mer frequency, TF over GST control)"
same,binding signal,ELF1,"1.22 fold enrichment (6-mer frequency, TF over GST control)"
same,binding signal,EHF,"1.3 fold enrichment (6-mer frequency, TF over GST control)"
same,binding signal,SPI1,"1.2 fold enrichment (6-mer frequency, TF over GST control)"
same,binding signal,SPIB,"1.19 fold enrichment (6-mer frequency, TF over GST control)"
same,binding signal,ELK3,"1.29 fold enrichment (6-mer frequency, TF over GST control)"
same,binding signal,FEV,"1.54 fold enrichment (6-mer frequency, TF over GST control)"
same,binding signal,ETV5,"1.32 fold enrichment (6-mer frequency, TF over GST control)"
same,binding signal,HSF1,"1.18 fold enrichment (6-mer frequency, TF over GST control)"
same,binding signal,SPIC,"1.38 fold enrichment (6-mer frequency, TF over GST control)"
same,binding signal,ELF4,"1.19 fold enrichment (6-mer frequency, TF over GST control)"
same,binding signal,ELK4,"1.12 fold enrichment (6-mer frequency, TF over GST control)"
same,binding signal,ETV2,"1.2 fold enrichment (6-mer frequency, TF over GST control)"
same,binding signal,ELF3,"1.3 fold enrichment (6-mer frequency, TF over GST control)"
same,binding signal,CRX,"1.61 fold enrichment (6-mer frequency, TF over GST control)"
same,binding signal,ETV1,"1.23 fold enrichment (6-mer frequency, TF over GST control)"
